# According to PubChem BioAssay AID1347426 (Functional Genomics Laboratory (NCATS/FGL), 2020):
# About 1,400 (4.5%) of roughly 31,000 sequences were called active.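 Rule for the calls: active = median seed-adjusted z-score above 1 or below -1; inactive = the rest.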 This excerpt belongs to a sample that is enriched for actives.
# Assay: Novel Modifiers of Survival Motor Neuron (SMN) Protein: Gene Identification via Genome-wide siRNA Screen;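 note: luminescence tracks full-length SMN protein made from the SMN2 reporter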
# Details: HEK293T SMN2-luciferase reporter, siRNA knockdown, 72 h; actives lie on both sides
# Outline: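 siRNA screen, 10418 genes ×3 siRNAs; 1 pmol/well, lipid reverse transfection into HEK293T SMN2-luc reporter line. 72 h, 37 °C, 5% CO2; ONE-Glo readout. Data: neg-ctrl normalized, log10, MAD; hit = MAD >1.0 or < -1.0.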
row,Sequence,median seed-adjusted z-score
1,GAGUUAUGGUGAACCCACATT against CDKN2B,0.0154 (inactive)
2,ACAUAGCCGUGUCCAGGUATT against GLYCTK,0.0328 (inactive)
3,CCACUGUACUGAGUGACCATT against HECTD3,0 (inactive)
4,GGCCUAUGCAAAAAGAGGATT against BAD,0 (inactive)
5,UGGAGUAAAUGAUAAGAUATT against TRIM45,-0.0974 (inactive)
6,CAAUGAGUAUGUGACGGAATT against UNC13A,-2.1 (active)
7,GCCUCACGUUUGUCAGUAUTT against WNK3,-0.466 (inactive)
8,GGAUGCGUUGAAUAAGUUUTT against MGAT4A,0.134 (inactive)
9,GAUGGAAGAUGGAACGGUUTT against CDC42BPA,0.257 (inactive)
10,CCUACAGCAGUGUCUAUGATT against EIF3C,0.56 (inactive)
11,GCAUAACUGUAACAGAGAATT against RPP30,-0.656 (inactive)
12,GAGAAAAAGCGGAUCAAGATT against GRK6,-0.862 (inactive)
13,GCAGUAGACUGAGCAGCAATT against TMTC4,-1.16 (active)
14,GCCUUUCAGCAUGCGGUUATT against GDPD1,0.527 (inactive)
15,CUACGAUUCUGGUGGAAUATT against TRRAP,-1.25 (active)
16,GGCCGGUGUUUGACGACAATT against STK32C,-0.311 (inactive)
17,GUUUGUAGGUCGUCAGAAATT against NDUFS6,-0.0128 (inactive)
18,GCUGAUACCUUCUACCGUATT against GDPD2,-0.0868 (inactive)
19,GAUGAUUCAGGUAAAAUAATT against CETN3,-0.0815 (inactive)
20,GGACCAAGAGGAUUGAGUATT against CLSTN2,0 (inactive)
21,GGAUAUAACGAGAAUGUCUTT against MED27,-1.62 (active)
22,UGACCACACUUCUCAGCUATT against IL9R,-1.33 (active)
23,GAACCACAAUGUUAACAAUTT against CYBRD1,0.623 (inactive)
24,GAUUGAUAGAAGCACCCUATT against DCC,0.303 (inactive)
25,ACUCCAACCGUACCCUUUATT against PPT2,0.0334 (inactive)
26,GACCUUCACCGUUACGUUATT against HDLBP,-1.18 (active)
27,GGUCCCUGUUGAGAAACGATT against TOP1,0.0303 (inactive)
28,GCAACGUGAUCAAAGGUAUTT against GNA13,0 (inactive)
29,GCUUUCGUCAAGUCAAAGATT against TIRAP,-0.431 (inactive)
30,GCUUUGGAAGAAUACGUUATT against NR2F2,0.129 (inactive)
